The values that follow come from PubChem BioAssay.

In the assay the target is Alpha-bungarotoxin (Bungarus multicinctus) (UniProt P60615). Kind of assay: compounds binding labelled alpha-BTX control protein – biochemical, small-molecule microarray, Alexa647 label, 635/667 nm fluorescence, artefact control for SMM control protein annotation, profiling panel (AID 1117). Particulars: alpha-BTX-A647 binding fluorescence, higher = more signal.
Chain of Alpha-bungarotoxin (Bungarus multicinctus) (P60615 whole entry, looked up): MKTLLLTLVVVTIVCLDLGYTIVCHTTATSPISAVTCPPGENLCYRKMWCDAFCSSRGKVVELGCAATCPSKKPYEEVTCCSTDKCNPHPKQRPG
`CCOC(=O)[C@H](Cc1ccccc1)NC(=O)CCC1CC(OC(=O)NCc2cccc3ccccc23)CC2(CCCC(COC(=O)NCc3ccc4c(c3)OCO4)O2)O1` (stereo partly specified) displayed a composite z-score of -0.382.

In turn, `COc1cccc([C@H]2Oc3ccc(OC)cc3C(=NO[C@@H](C)c3cc(-c4c(C)cc(C)cc4C)no3)[C@@H]2O)c1` had a composite z-score of -0.628.

For `CC(=O)OC[C@H]1O[C@H](C#CCCc2ccccc2)C=C[C@@H]1OC(C)=O`, the composite z-score was found to be 1.53.

In turn, `CC(C)=NO[C@@H](C)c1cn([C@H](CO)Cc2ccccc2)nn1` displayed a composite z-score of 0.392.

In the case of `COC(=O)C(C(=O)OC)C1CCCC(=O)C1` (stereo unspecified), the composite z-score stood at 0.0087. For `COC(=O)CC=C[C@@H](C)[C@@H](C=NOC[C@@H](C)[C@H](OCc1ccccc1)C(C)C)OC` the value was 0.215. For `COc1ccc(O[C@H]2C=C[C@@H](c3ccccc3)O[C@@H]2COC(=O)NCc2cccc3ccccc23)cc1` the value was 0.33; for `CC(C)CON=C1C[C@@H](O)[C@@H](O)[C@@H]2[C@@H]3C(=O)N(C(C)(C)C)C(=O)[C@@H]3CC[C@@H]12`, -0.718. `CON=C(C)CCN1CCCCc2nc(C)c(C)cc21` showed a composite z-score of -0.0996. Molecule `O=C1[C@H]2[C@H]3[C@H](O)[C@H](O)CC(=NO[C@@H]4O[C@H](CO)[C@@H](O)[C@H](O)[C@H]4O)[C@@H]3CC[C@H]2C(=O)N1C[C@@H]1CCCO1` registered a composite z-score of -0.103.

As to `CCN1C(=O)[C@H]2[C@@H]3C(=CC[C@H]2C1=O)C(=O)[C@H]1O[C@H]1[C@H]3O`, the composite z-score was determined as 0.0607. As to `CC=CC1=C(CO)[C@H](O)[C@H]2O[C@H]2[C@@H]1O`, the composite z-score was found to be 0.495. In turn, `CC(=O)OC[C@H]1O[C@H](CC=NOC[C@@H](O)[C@H]2O[C@@H]3OC(C)(C)O[C@@H]3[C@H]2O)C=C[C@@H]1OC(C)=O` gave a composite z-score of 1.32. In the case of `CO[C@H]1COC(=O)CC=C[C@H](C)[C@H](OC)COC(=O)[C@@H](C)NC(=O)CC=C[C@@H]1C`, the composite z-score was -0.32.

Take `C#CCCCON=C1C[C@@H](O)[C@@H](O)[C@@H]2[C@@H]3C(=O)N([C@@H](C)c4ccccc4)C(=O)[C@@H]3CC[C@@H]12`: the composite z-score turned out to be 0.46. The molecule `C=CC[C@@H]1C=C[C@H](ON=C(C)CCN2CCCc3nc(C)c(C)cc32)[C@@H](CO)O1` showed a composite z-score of 0.366. `CCOC(=O)[C@H](CC(C)C)NC(=O)CCC1CC(OC(=O)NCCc2ccc(F)cc2)CC2(CCCC(COC(=O)NCCOC)O2)O1` (stereo partly specified) had a composite z-score of 0.411.

Molecule `CC(CCC(=O)OC[C@H]1O[C@H](C#Cc2ccccc2)C=C[C@@H]1Oc1ccc(C)cc1)=NOC[C@@H](C)[C@H](OCc1ccccc1)C(C)C` gave a composite z-score of -0.79. Molecule `COc1ccc(O[C@H]2C=C[C@@H](c3ccccc3)O[C@@H]2CO)cc1` gave a composite z-score of 0.441. `CCOC(=O)CCN1C(=O)[C@H]2[C@H]3[C@H](O)[C@H](O)CC(=NOCC(C)C)[C@@H]3CC[C@H]2C1=O` had a composite z-score of -0.799. In turn, `CO[C@H]1COC(=O)[C@H](CCSC)NC(=O)CC=C[C@@H](C)[C@H](OC)COC(=O)[C@@H](OCc2ccccc2)C=C[C@@H]1C` showed a composite z-score of -0.531. `CC(CCC(=O)OC[C@H]1O[C@H](C#Cc2ccccc2)C=C[C@@H]1Oc1ccc(C)cc1)=NO[C@@H](C)c1cc(-c2c(C)cc(C)cc2C)no1` had a composite z-score of 0.326. `CC(C)[C@@H](OCc1ccccc1)[C@H](C)C=NO[C@H](C)c1cn([C@@H]2COC[C@H]2O)nn1`: the composite z-score came out at 0.586. Molecule `CCOC(=O)CCN1C(=O)[C@H]2[C@H]3[C@H](O)[C@H](O)CC(=O)[C@@H]3CC[C@H]2C1=O` came in with a composite z-score of 0.321.

Turning to `COC(OC)[C@@H](C)[C@H](OC)[C@@H](C)[C@H](OC)c1ccccc1`, the composite z-score was -0.0469. `C=CC[C@@H]1C=C[C@H](ON=C(C)CCN2CCCCc3nc(C)c(C)cc32)[C@@H](CO)O1` returned a composite z-score of -0.102. For `CC(C)=CCCC(C)=CCON=C1C[C@@H](O)[C@@H](O)[C@@H]2[C@@H]3C(=O)N(Cc4ccc5c(c4)OCO5)C(=O)[C@@H]3CC[C@H]12` the value was 0.168. Under `COc1cccc([C@H]2Oc3ccc(OC)cc3C(=NOCC[C@@H]3C=C[C@H](OC(C)=O)[C@@H](COC(C)=O)O3)[C@@H]2O)c1` stands 0.635. The molecule `COC(=O)[C@H](C)NC(=O)CCC1CC(OC(=O)NCc2ccc3c(c2)OCO3)CC2(CCCC(COC(=O)NCCC(C)C)O2)O1` (stereo partly specified) returned a composite z-score of 1.48.

On to `O=C1[C@H]2CCn3c(=O)n(-c4ccccc4)c(=O)n3[C@H]2[C@H](O)[C@@H]2O[C@H]12`, for which the composite z-score was determined as 0.658. In turn, `C[C@]12CCC3c4ccc(OCC5CO5)cc4CCC3C1CC[C@@H]2O` (stereo partly specified) displayed a composite z-score of 1.59. As for `CCN1C(=O)[C@H]2[C@H]3[C@H](O)[C@H](O)CC(=NNC(=O)OCc4ccccc4)[C@H]3CC[C@H]2C1=O`, the composite z-score was 0.504. In the case of `CCN1C(=O)[C@H]2[C@H]3[C@H](O)[C@H](O)CC(=NOCC=C(C)CCC=C(C)C)[C@@H]3CC[C@H]2C1=O`, the composite z-score is 0.791. On to `CCOC(=O)[C@H](Cc1ccccc1)NC(=O)CCC1CC(OC(=O)NCc2cccc3ccccc23)CC2(CCCC(COC(=O)NCCc3ccccc3OC)O2)O1` (stereo partly specified), for which the composite z-score amounted to 0.635.

`CON=C1c2cc(OC)ccc2O[C@H](c2cccc(OC)c2)[C@H]1O` yielded a composite z-score of -0.0531. For `CCOC(=O)[C@H](CC(C)C)NC(=O)CCC1CC(OC(=O)NCc2ccc3c(c2)OCO3)CC2(CCCC(COC(=O)NCCC(C)C)O2)O1` (stereo partly specified) the value was 0.0789.
